Holding throughout (test): NCI-60 one-dose screen, 48 h (100 = growth as untreated, 0 = no growth, -100 = all killed)
Conditions in all cases: 10 µM unless noted

For assay [1], the system named is T-47D breast.
Assay [2] deals with BT-549 breast.
Assay [3] has as its system MDA-MB-435 melanoma.
Assay [4] has as its system SW-620 colon.
For assay [5], the system named is MCF7 breast.
Assay [6] relates to HCT-116 colon.
In assay [7] the test system is HCC-2998 colon.
The subject of assay [8] is KM12 colon.

The structures appear in SMILES notation. The panel holds about 83,000 compounds, 20% with a hit somewhere; the sample as a whole holds those more often.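 How to read the values: 0–100, growth inhibition (40 = 60% inhibited); 0, no net growth; -100 to 0, cell death (-40 = 40% of starting cells died; -100 = all dead).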 Unmarked numbers belong to inactive results. Calls of active or inactive are those of the source. The calls were made as follows: active = growth percent below 10; inactive = the rest.

For the molecule `O=C(CCCCCCN1CC(=O)N2[C@H](c3ccc(Cl)cc3)c3[nH]c4ccccc4c3C[C@@H]2C1=O)NO`, the growth in assay [1] was 25.9%; in assay [2], 74.7%; in assay [3], 43.2%; in assay [4], 35.4%; in assay [5], 48%; in assay [6] it was 24.7%. The growth in assay [7] was 82.3%; in assay [8] it was 80.3%.
With `O=C(N/N=C/c1cc(Cl)ccc1O)c1ccccc1Nc1ccnc(C(F)(F)F)c1`, the growth in assay [1] was 8.91% (active); in assay [2], 18.7%; in assay [3], 35.2%; in assay [4] it was 36.3%; in assay [5], 20.6%; in assay [6], 32.2%. Moreover, the growth in assay [7] is 81.3%; in assay [8], 34.5%.
On to `C[C@H](CCCC(=O)NCC#CCN1CCN(C)CC1)[C@H]1CC[C@H]2[C@@H]3CC[C@@H]4CC(=O)CC[C@]4(C)[C@H]3CC[C@]12C`, for which the growth was 101% in assay [1]; 76.8% in assay [2]; 95.5% in assay [3]; 98.7% in assay [4]; 79.7% in assay [5]; 68.2% in assay [6]. The growth was 104% in assay [7] and 99.8% in assay [8].
On to `Cc1ccc2c(=O)cc(C(=O)Nc3sc4c(c3C(=O)NCc3cccnc3)CCCC4)oc2c1C`, for which the growth is 94% in assay [1]; 107% in assay [2]; 101% in assay [3]; 101% in assay [4]; 96.8% in assay [5]; 109% in assay [6]. Besides, the values for the growth in assay [7] and in assay [8] were 106% and 97.1%, respectively.
Turning to `O=C(Nc1ncccc1OCc1ccccc1)NC1CCCCCC1`, the growth in assay [1] is 71%; in assay [2] it was 78.2%; in assay [3], 89%; in assay [4] it was 94.9%; in assay [5], 79.9%; in assay [6], 58.2%. The growth is 105% in assay [7] and 88.8% in assay [8].
Take `O=C(NNC(=O)c1nc2cc(F)ccc2n2cccc12)c1cnccn1`: the growth in assay [1] was 38.5%; in assay [2], 66%; in assay [3], 36.2%; in assay [4] it was 26.4%; in assay [5], 34.8%; in assay [6], 32.4%. Moreover, the values for the growth in assay [7] and in assay [8] were 50.7% and 28%, respectively.
In the case of `O=C(/C=C/c1ccc(Cl)cc1)c1cccc(OCCCOc2cccc(C(=O)/C=C/c3ccc(Cl)cc3)c2)c1`, the growth in assay [1] is 78%; in assay [2], 105%; in assay [3], 101%; in assay [4], 98.6%; in assay [5], 21.1%; in assay [6], 26%. For the same molecule, the growth is 104% in assay [7] and 103% in assay [8].
On to `N#C/C(=C\c1ccc([N+](=O)[O-])cc1)n1nnc2cc(F)c(F)cc21`, for which the growth was -15.2% (active) in assay [1]; 77.6% in assay [2]; 41.1% in assay [3]; -18.5% (active) in assay [4]; 21.8% in assay [5]; -46.4% (active) in assay [6]. For the same molecule, the growth was -56.2% (active) in assay [7] and 3.75% (active) in assay [8].
As for `COc1ccc(CNc2c3ccccc3nc3ccccc23)c(OC)c1`, the growth was 52.9% in assay [1]; 66.7% in assay [2]; 38.7% in assay [3]; 20.7% in assay [4]; 14.5% in assay [5]; 12.8% in assay [6]. The growth in assay [7] was 35.6%; in assay [8] it was 54.3%.
Consider `Cc1nnc(-c2ccc3c(c2)nc(/C=C/c2ccccc2)n3C2CCCCC2)o1`, for which the growth in assay [1] is 52%; in assay [2], 81%; in assay [3], 83.8%; in assay [4] it was 111%; in assay [5] it was 77.1%; in assay [6], 64.5%. Also, the growth is 87.7% in assay [7] and 85.1% in assay [8].
Regarding `CCN(CC)CCN1C(=O)c2c(c(C)c3c(oc4ccc(OC)cc43)c2C)C1=O`, the growth in assay [1] was 110%; in assay [2], 116%; in assay [3] it was 104%; in assay [4] it was 92.2%; in assay [5] it was 94.8%; in assay [6], 83.7%. Further, the results for the growth in assay [7] and in assay [8] were 100% and 99.5%, respectively.
Consider `CCN1C(=O)N(CC)C2C1NN=c1s/c(=C\c3ccc[nH]3)c(=O)n12` (stereo not drawn), for which the growth is 31% in assay [1]; 51.2% in assay [2]; -57% (active) in assay [3]; 16.9% in assay [4]; 17.6% in assay [5]; 17% in assay [6]. The growth is 33.1% in assay [7] and 8.23% (active) in assay [8].
Turning to `Cc1ccc(N2C(=O)CCC2=O)cc1`, the growth in assay [1] is 105%; in assay [2], 80.6%; in assay [3] it was 102%; in assay [4] it was 96.1%; in assay [5] it was 94.6%; in assay [6], 92.9%. Moreover, the results for the growth in assay [7] and in assay [8] were 108% and 103%, respectively.
On to `CC1CCN(C(=S)SCC(=O)NC(=O)c2ccccc2)CC1`, for which the growth in assay [1] was 84.7%; in assay [2], 106%; in assay [3] it was 106%; in assay [4], 105%; in assay [5], 95.7%; in assay [6] it was 109%. The growth in assay [7] was 115%; in assay [8] it was 97%.
Regarding `Cc1ccc2nc(/C(C#N)=C(/CCCO)NC(Cc3ccccc3)C(=O)OCc3ccccc3)[nH]c(=O)c2c1` (stereo not drawn), the growth is 93% in assay [1]; 94.2% in assay [2]; 89.5% in assay [3]; 110% in assay [4]; 99.8% in assay [5]; 96.9% in assay [6]. In addition, the growth was -12.5% (active) in assay [7] and 109% in assay [8].
For the molecule `COc1cc(OC)c(/C=C/C(=O)c2c(O)cc(OC)c(C3CCN(C)CC3)c2OC)c(OC)c1`, the growth was -74.5% (active) in assay [1]; -6.55% (active) in assay [2]; -87.9% (active) in assay [3]; -83.8% (active) in assay [4]; -86.1% (active) in assay [5]; -100% (active) in assay [6]. Besides, the results for the growth in assay [7] and in assay [8] were -94.5% (active) and -62% (active), respectively.

(Values after PubChem BioAssay (NCI).)
